# Source: PubChem BioAssay (several laboratories)
# An excerpt weighted towards active compounds, which were near 4.1% of everything screened.
# CD11b adhes inh: CD11b/CD18-fibrinogen binding inhibition; P05107+P11215; hit rate 0.54% among 93,000; K562 CD11b/CD18 adhesion to fibrinogen, ATPlite luminescence; Mn2+ added to activate the integrin; AID 1497; inhibition, % at 10 µM;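 active = primary inhibition of 50% or more at 10 µM, then 40% or more on retest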
# MRP resist rev: reverses drug resistance mediated by MRP | H69AR cells + 2 uM doxorubicin, CellTiter-Glo, 72 h | differential viability (reversal), % at 10 µM | hit rate 0.04% among 85,000 | AID 602;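 active = viability drop by adding the cancer drug above about 55%, with treated viability meeting a 40% cutoff, limit read from the data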;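 note: viability without doxorubicin minus viability with 2 µM doxorubicin for each compound; larger differential means the compound sensitizes cells more to doxorubicin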
# MRP1 act: activators of MRP-1; viability increase, % at 10 µM; AID 799; H69AR cells + doxorubicin, viability rescue, CellTiter-Glo; hit rate 0.61% among 140,000;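 active = viability gain under doxorubicin at or above a set limit, the compound median plus 3 SD, cut at about 4.7% in these data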;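 note: MRP-1 overexpressing cells given doxorubicin 25 µM after compound pretreatment; 18-22 h compound pretreatment then 72 h with doxorubicin before readout; 0% = doxorubicin-only wells and 100% = vehicle-treated cells without doxorubicin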
# Mac1 fbg enh: increases human CD11b/CD18 adhesion to fibrinogen | activation, % at 10 µM | K562 CD11b/CD18 adhesion to fibrinogen, ATPlite luminescence | hit rate 0.07% among 93,000 | P05107+P11215;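 active = 10 µM primary screen giving 50% or more activity, confirmed by 40% or more on retest at that dose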
# Cav3 T inh: blocks human Cav3.2 T-type calcium channel; O95180; Cav3.2-expressing cells, Fluo-4 calcium fluorescence FDSS; stronger effect = lower value; B-score at 10 µM; hit rate 4% among 100,000; AID 449739;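 active = single-dose well whose peak fluorescence ratio is a statistical outlier from its plate by either plate-standardised score or position-corrected B-score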
# PTK2B oligo ant: Pyk2 (human) oligomerization antagonism; Q14289; AID 1347419; z-score (the deposit names both 25 µM and 10 µM); Q293 cells, Pyk2 FERM NanoBiT luminescence; stronger effect = lower value; hit rate 0.83% among 99,000;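 active = Z-score of -3 or lower, scaled per plate to the spread of control and sample wells; inactive = z-score above -3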;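 note: negative z-score means lost luminescence so less FERM oligomerization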
# * marks the source's active call; other numbers are inactive results; . = no result given.
SMILES,CD11b adhes inh,MRP resist rev,MRP1 act,Mac1 fbg enh,Cav3 T inh,PTK2B oligo ant
O=[n+]1c2c(n([O-])c3cc(F)c(N4CCCC4)cc31)CCC2,.,15.6,.,.,.,0.25
CC(C)NC(=O)NC(=O)CSc1ccccc1F,1.2,.,1.9,2.9,.,.
CN(C)C=Nc1c(Br)cc(Br)c2nonc12,.,15.6,-4.7,.,-4.17*,1.4
Cc1cccc2cc(C#N)c(SCC(=O)N3CCC(C)CC3)nc12,23.3,1.4,0.5,-0.8,-1.64,-2.5
CCn1c(CNC(=O)COC)nc2ccccc21,-3.2,-3.5,-0.5,-5.0,0.0216,.
O=C(CSc1ncc(-c2ccccc2)n1-c1ccccc1)NCc1ccco1,-5.9,-12.1,-2.6,-4.7,-2.64,-1.86
O=S(=O)(N1CCCCC1)N1CCN(c2ccccc2F)CC1,12.7,10.1,-2.8,-1.7,-0.82,-1.68
CSCCC(NC(=O)C1CCC(C)CC1)C(=O)OCC(=O)c1ccc(Cl)cc1 (stereo unspecified),.,.,-0.3,.,.,.
Cc1ccc(Cl)cc1N1CCN(C(=O)c2cc3c(=O)n(C)c4ccccc4c3n2C)CC1,85.6*,-1.1,1.2,-6.6,-1.27,.
CCC(=O)NC(c1ccccc1Cl)c1c(O)ccc2ccccc12 (stereo unspecified),12.8,.,-2.0,-5.2,.,.
Cn1c(CNc2nc(-c3ccccc3)cs2)nnc1SCC(=O)OC1CCCCC1,.,.,-3.0,.,-6.11*,2
COC(=O)C1=C(C)N(C)C(C)=C(C(=O)OC)C1c1ccc(F)c(Br)c1,.,14.3,-1.7,.,-6.84*,-3.2*
Cc1cc(Cl)ccc1NC(=O)CSc1nnc(Cc2cccs2)n1Cc1ccco1,.,-0.9,-0.1,.,-7.65*,0.03
Cc1ccc(O)c(/C=N/NC(=O)c2[nH]ncc2Br)c1,.,.,4.9*,.,.,-0.01
CCOc1ccccc1NC(=O)c1cnc2n(c1=O)CCS2,12.7,-4.4,-2.9,0.9,1.2,0.54
COc1ccc(CCNC(=O)c2ccc(CN3CCC(Cc4ccccc4)CC3)cc2)cc1,.,.,-3.0,.,.,.
Cc1ccc(C(=O)CSc2nnc(CNc3ccc(C)cc3C)n2Cc2ccco2)cc1,12.8,-5.5,-4.7,1.2,-9.75*,-0.22
Cc1ccc2nc(N3C(=O)C(O)=C(C(=O)c4ccco4)C3c3cccs3)sc2c1 (stereo unspecified),51.9*,.,-2.7,-6.5,-3.05*,0.08
Cn1c(=O)c2c(SCc3ccccn3)nc(CC(C)(C)C)nc2n(C)c1=O,-16.0,16.9,-1.8,6.6,-5.88*,.
COc1cccc(SCc2noc(C(=O)NCC3CC3)c2C(=O)NCC2CC2)c1,.,.,.,.,-0.775,.
CCOP(=O)(O)c1ccccc1OCCOCCOc1ccccc1P(=O)(O)OCC,-3.6,5.6,-2.3,-0.8,1.22,-0.59
COC(=O)CN1CCN(C(c2ccccc2)c2ccccc2)CC1,1.1,3.1,-1.4,0.9,1.31,-0.53
CCCCOC(=O)Cn1c(=O)n(CC(=O)OCCCC)c2ccccc21,6.7,17.1,0.4,2.8,-6.37*,-0.09
Cc1cc(C(=O)CN2C(=O)NC3(CCCc4ccccc43)C2=O)c(C)n1Cc1cccs1 (stereo unspecified),-3.4,14.8,-0.7,-3.0,-7.44*,0.25
OC(COc1c(Cl)cc(Cl)cc1Cl)CN1CCCCC1 (stereo unspecified),-6.3,-3.6,-3.2,-1.5,-2.9*,-0.34
SMILES,CD11b adhes inh,MRP resist rev,MRP1 act,Mac1 fbg enh,Cav3 T inh,PTK2B oligo ant
Fc1ccccc1NC(=S)NNc1ncc(C(F)(F)F)cc1Cl,80.7*,.,-3.7,-11.0,.,0.1
O=[n+]1c2c(n([O-])c3cc(F)c(N4CCCC4)cc31)CCCC2,-8.7,6.9,-2.4,-2.0,-7.27*,1
CCN(CC)S(=O)(=O)c1cc([N+](=O)[O-])ccc1NNC(=O)Nc1ccc(Cl)c(Cl)c1,99.1*,0.6,-4.8,-5.3,-3.67,-0.66
CC(C)(C)/C(O)=C(/C#N)c1nc2ccccc2[nH]1,-22.2,18.6,0.7,1.4,.,0.3
Cc1cc(=O)oc(C)c1C(=O)OC(C(=O)c1ccccc1)c1ccccc1 (stereo unspecified),.,.,-1.7,.,.,.
CCCCn1c(NCc2ccccc2O)nc2ccccc21,7.2,13.2,-2.8,0.8,-3.93,.
CCC(C)OC(=O)C1=C(C)OC23OC(N)=C(C#N)C12C(=O)c1ccccc13 (stereo unspecified),.,8.1,0.0,.,-2.7*,-0.46
FC(F)(F)c1cccc(CNc2ncccc2-c2nc3cc(Cl)ccc3o2)c1,3.5,.,5.2*,0.9,-3.49,0.77
CC1=C(C(=O)OC(C)C)C(c2ccc(Br)s2)NC(=O)N1C (stereo unspecified),-7.6,14.6,-2.1,-3.3,-4.44*,-0.08
CC(=O)/C(=N\Nc1ccccc1)Sc1nnc(-c2ccccc2)n1-c1ccccc1,23.0,.,-3.2,-6.1,.,.
COc1ccccc1CNC(=O)c1csc(Cc2ccc(Cl)cc2)n1,.,.,4.0,.,-8*,-2.92
COC(=O)c1ccccc1NC(=O)Cn1cnc2ccc(S(=O)(=O)N3CCC(C)CC3)cc2c1=O,-2.3,.,-1.8,-0.5,-1.27,0.6
CC(Nc1ccccc1)c1cc(Cl)ccc1O (stereo unspecified),.,-3.5,-4.2,.,-7.11*,-1.44
CCn1c(SCC(=O)Nc2oc(-c3ccccc3)c(-c3ccccc3)c2C#N)nnc1-c1ccncc1,14.4,5.1,1.9,-2.3,-1.99,-1.94
O=C(Nc1cc(N2CCOCC2)ncn1)NC1(C(F)(F)F)Oc2ccccc2O1,.,-0.4,-3.5,.,0.426,0.75
CCc1cccc(C)c1NC(=O)CSc1nnc(CCCOc2ccc(Cl)cc2Cl)n1C,.,.,-0.2,.,.,.
CC(C)C(NC(=O)OCc1ccccc1)C(=O)NCC(=O)OC(C)(C)C (stereo unspecified),-16.4,3.8,-0.4,-2.1,1.05,1.41
Cc1ccccc1NC(=S)NNc1ncc(C(F)(F)F)cc1Cl,17.4,.,-3.4,-0.1,0.635,0.99
CCC1(C)Cc2c(sc3nnn(CC(=O)Nc4ccccc4C)c(=O)c23)CO1 (stereo unspecified),-4.8,.,1.2,4.5,-0.805,0.73
O=c1c2ccccc2nc(-c2ccc(Cl)cc2)n1C1CCS(=O)(=O)C1 (stereo unspecified),.,12.2,.,.,-4.17*,2.89
CC(C)(C)c1cc(S(=O)(=O)CCc2ccccn2)cc(C(C)(C)C)c1F,-12.9,-9.7,2.8,4.4,-4.01*,-1.38
O=C(N/N=C/c1c(O)ccc2ccccc12)c1[nH]ncc1Br,.,.,0.1,.,.,.
O=C(CCCCCCCC(=O)NNC(=O)Nc1ccccc1)NNC(=O)Nc1ccccc1,.,.,-1.6,.,.,.
CCC1(c2cccc(Cl)c2)NC(=O)N(Cc2cc(C(=O)OC)c(C)o2)C1=O (stereo unspecified),13.1,8.8,-0.3,1.3,-5.54*,0.02
Cc1cccc(N2CCN(C(=O)CCn3c(=S)[nH]c4cc5c(cc4c3=O)OCO5)CC2C)c1 (stereo unspecified),4.6,-17.6,1.5,1.2,-4*,-0.98
CC(=O)c1cc2cc(O)ccc2o1,0.0,-1.8,-3.7,-3.0,-0.427,0.61
C=CCn1c(-c2ccccc2)nc(=S)c2c1CC(C)(C)OC2,-0.8,11.9,-2.4,3.0,1.19,0.31
